# Experimental data reported in PubChem BioAssay AID488969 (Vanderbilt High Throughput Screening Facility, 2010).
# Over roughly 110,000 compounds, “z-score” has its median near -0.1; the highest 2% begin near 2. This excerpt belongs to a sample that is enriched for the highest values. The source made the active and inactive calls.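 How the source made its calls: active means z-score in the third read window above 3 or below -3; inactive means the rest.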
# Target: Metabotropic glutamate receptor 8 (Rattus norvegicus) (UniProt P70579)
# Experiment: mGluR8 Gi/Go-coupled signaling modulation – cell-based, rat, thallium flux, HTS, primary screen (AID 488969)
# Conditions: HEK293 rat mGluR8, GIRK (G protein-gated inwardly rectifying potassium channel) thallium flux, FluoZin2; at 10 µM; stronger effect = higher value; submaximal glutamate (EC20) added with thallium
# Metabotropic glutamate receptor 8 (Rattus norvegicus), sequence (P70579 whole entry, looked up): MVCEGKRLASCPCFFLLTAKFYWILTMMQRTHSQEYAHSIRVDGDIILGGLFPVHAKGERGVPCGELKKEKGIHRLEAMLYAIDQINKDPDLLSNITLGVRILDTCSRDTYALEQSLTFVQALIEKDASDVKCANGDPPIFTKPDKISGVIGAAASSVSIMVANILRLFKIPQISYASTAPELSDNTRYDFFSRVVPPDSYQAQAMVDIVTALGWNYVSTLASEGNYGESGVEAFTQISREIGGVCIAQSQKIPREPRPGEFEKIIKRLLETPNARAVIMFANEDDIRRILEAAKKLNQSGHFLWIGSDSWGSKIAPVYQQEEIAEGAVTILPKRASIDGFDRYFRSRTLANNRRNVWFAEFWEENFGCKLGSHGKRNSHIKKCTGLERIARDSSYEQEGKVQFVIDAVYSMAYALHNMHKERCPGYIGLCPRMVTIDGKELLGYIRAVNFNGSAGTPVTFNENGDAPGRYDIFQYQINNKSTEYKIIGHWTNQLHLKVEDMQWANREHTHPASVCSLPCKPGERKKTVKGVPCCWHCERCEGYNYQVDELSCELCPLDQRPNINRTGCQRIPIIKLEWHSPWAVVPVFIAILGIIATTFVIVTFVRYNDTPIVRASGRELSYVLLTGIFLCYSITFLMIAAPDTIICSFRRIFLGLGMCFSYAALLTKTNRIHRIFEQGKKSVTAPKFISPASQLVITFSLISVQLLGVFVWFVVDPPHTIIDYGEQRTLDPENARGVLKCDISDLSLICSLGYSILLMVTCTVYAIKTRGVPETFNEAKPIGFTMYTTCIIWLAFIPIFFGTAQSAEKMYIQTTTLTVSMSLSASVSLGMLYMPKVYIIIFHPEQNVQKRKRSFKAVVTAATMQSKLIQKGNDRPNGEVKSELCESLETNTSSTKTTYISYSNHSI
row,SMILES,z-score
1,O=C(CSCc1cccc(Br)c1)N=Nc1c(O)[nH]c2ccccc12,-0.113
2,CCC(c1c(C)[nH]oc1=O)c1c(C)[nH]oc1=O,0.119
3,COc1ccc2nc(NC3=NC(C(=O)Nc4ccc(C)cc4)CC(=O)N3)nc(C)c2c1 (stereo not drawn),-0.114
4,CSc1nc(-c2ccccc2)[nH]c(=S)c1C(C)=O,7.43 (active)
5,Cc1sc2ncnc(SCC(=O)NC(=O)NCc3ccco3)c2c1C,2.66
6,Cc1ccccc1C(=O)NC(=S)Nc1ccc(Cc2ccncc2)cc1,-0.501
7,COc1ccccc1N1CCN(C(CNC(=O)c2ccc3c(c2)OCO3)c2cccnc2)CC1 (stereo not drawn),0.0309
8,Cc1cc(C)c2oc(C(=O)Nc3nnc(C(C)C)s3)cc(=O)c2c1,-0.0364
9,Cc1ccccc1Nc1nc(-c2sc(NC(=O)c3ccco3)nc2C)cs1,-0.239
10,COc1ccc(-c2cn3c(C)c(C(=O)N4CCN(c5ccc(F)cc5)CC4)sc3n2)cc1,0.116
11,Cc1ccccc1NC(=O)c1csc2c1CCCC2,-0.435
12,CCN1CCCC1CNc1ncnc2c1[nH]c1ccc(F)cc12 (stereo not drawn),2.55
13,COc1cc(OC)c2nc(C)c3c(c2c1)N(c1ccc(O)cc1)CC3,3.3 (active)
14,COc1ccc(CNC(=O)CCCOc2cc(=O)n(C)c3ccccc23)cc1,0.0421
15,CC12CN(Cc3ccccc3)CC(C)(CN(Cc3ccccc3)C1)C2=NO,2.4
16,CC(C)NS(=O)(=O)c1ccc(CCC(=O)Nc2ccc3c(c2)OCO3)cc1,-0.224
17,Cc1ccc(NC(=O)C(=O)NNC(=O)c2ccccc2C)cc1Cl,-0.171
18,Cc1nn(C(=O)c2ccccc2)c2c1C(=O)CC(C)(C)C2,2.47
19,CCC(Sc1nc2ccccc2c(=O)[nH]1)C(=O)O (stereo not drawn),0.219
20,CCOC(=O)C1=C(C)Nc2sc(C(=O)c3ccc(C)cc3)c(N)c2C1c1ccc(C(=O)OC)cc1 (stereo not drawn),-0.284
21,Cc1ccc(C(=O)CC(=O)COc2ccc(Cl)cc2)cc1,5.07 (active)
22,COc1ccc(Br)cc1S(=O)(=O)N1CCCC1,-0.0684
23,CC1(C)Cc2c(ccc3ccccc23)-c2nnc(-c3cccnc3)n21,3.16 (active)

row,SMILES,z-score
1,CSc1cccc(NC(=O)CN(c2ccccc2)S(=O)(=O)N(C)C)c1,3.6 (active)
2,O=S(=O)(Nc1cc(Cl)ccn1)c1ccc(Cl)cc1,0.404
3,FC(F)(F)c1cnc2c(c1)Nc1ccccc1S2,0.635
4,COc1cc(C)c(NC(=S)Nc2ccc(Cl)c(Cl)c2)cc1OC,0.396
5,CC(=O)Nc1ccc(SCC(=O)Nc2ccccc2-c2ccccc2)cc1,-0.153
6,OC(CN1C2=NCCN2c2ccccc21)c1ccc(Br)cc1 (stereo not drawn),0.254
7,Cc1cc(NC(=O)CSc2nnc(-c3cccs3)n2N)no1,-0.647
8,Nc1nc(CSC(=S)N2CCN(c3ccccc3)CC2)nc(Nc2ccccc2)n1,0.00399
9,CCOc1ccc(/C=C2/C(=O)N(c3ccc(OC)cc3)C(=S)N2CC(=O)OC)cc1OCC,0.273
10,CCC(C)NC(=O)CCc1c(C)nc2nc(-c3cc(OC)cc(OC)c3)nn2c1C (stereo not drawn),-0.148
11,CCNC(=O)C1CC(=O)N(CC)C(=Nc2cc(Cl)c(O)c(Cl)c2)S1 (stereo not drawn),0.28
12,COC(=O)CCSc1cc(NCCOC(C)=O)c([N+](=O)[O-])c2nonc12,-0.0935
13,Cc1ccccc1-c1nn[nH]n1,-0.33
14,COc1ccc(NC(=O)CCC(=O)N/N=C/c2ccc([N+](=O)[O-])s2)cc1,-0.189
15,O=C(Nc1ccc(Cl)cc1)C1CCC(=O)N1Cc1ccccc1Cl (stereo not drawn),0.406
16,CC1=NN2C(=N)/C(=C\c3ccc(SCc4ccccc4)o3)C(=O)N=C2S1,-0.21
17,CC(C)CC(=O)NC(=S)N(Cc1ccccc1)Cc1ccccc1,8.66 (active)
18,CSC1=N/C(=C\c2ccc(Br)o2)C(=O)S1,3.73 (active)
19,O=C(Nc1ccccc1C(=O)N/N=C/c1ccco1)c1ccccc1,3.37 (active)
20,Cc1ccc(C)c(OCC(O)CN2C(C)CCCC2C)c1 (stereo not drawn),3.05 (active)
21,Cc1c(Br)c([N+](=O)[O-])nn1C(C)C(=O)NCc1cccs1 (stereo not drawn),-0.152
22,Cn1c(=O)oc2cc(S(=O)(=O)NCc3ccccc3)ccc21,0.611
23,CC(C)C(=O)Nc1ccc(NC(=O)c2cc3ccccc3o2)cc1,-0.885

row,SMILES,z-score
1,COc1nc(NCc2ccco2)nc(NC2CCCCC2)n1,-0.224
2,C=CCc1c(C)nc(C)nc1N/N=C/c1ccc(F)cc1,-0.164
3,Cc1ccc(OCC(=O)NNC(=O)C(C)Sc2ncnc3sc(C)c(C)c23)cc1 (stereo not drawn),7.7 (active)
4,CC(C)Cn1cnc2c(c(-c3ccccc3)c(-c3ccccc3)n2Cc2ccco2)c1=N,3.58 (active)
5,CCCNc1cc(C)c(C#N)c2nc3ccccc3n12,-1.34
6,O=C(N/N=C/C=C/c1ccccc1)c1ccccc1Br,-0.846
7,Cc1ccc(C(=O)NC(=S)NNC(=O)c2ccccc2[N+](=O)[O-])cc1,0.414
8,COc1ccc(-n2c(SCCC(=O)O)nnc2-c2ccncc2)cc1,0.658
9,O=C(COc1ccc(S(=O)(=O)NC2CCCCC2)cc1Cl)N1CCN(c2ccccc2)CC1,1.16
10,Cc1ccc(NC(=O)C2CC(=O)OC23CCOC(C)(C)C3)cc1 (stereo not drawn),-0.427
11,c1ccc(-n2nnnc2NC2CCCCC2)cc1,-0.018
12,COc1ccc(OC)c(NC(=O)CSc2ncccn2)c1,-0.134
13,CCC1=NC(c2ccc(OC)cc2OC)N(O)C1(C)C (stereo not drawn),-0.547
14,O=C(c1ccc(Cl)c([N+](=O)[O-])c1)N(Cc1ccccc1)C1CCS(=O)(=O)C1 (stereo not drawn),2
15,CC(C)Cc1cc(C(=O)Nc2sc3c(c2C#N)CCC3)no1,1.32
16,CC(=O)c1sc(Nc2nc3ccc(F)cc3s2)nc1C,0.302
17,Cc1ccc(C(=O)CCC(=O)Nc2cccnc2)cc1C,-0.25
18,NC(Cc1ccc2nsnc2c1)C(=O)O (stereo not drawn),0.179
19,c1ccc(-c2ccc(-c3cnc4n3CCCCC4)cc2)cc1,0.704
20,O=C1/C(=C/c2ccc(N3CCCC3)cc2)NC(=S)N1C1CC1,2.85
21,CCOC(=O)C1=C(NC(=S)NC(=O)c2ccccc2)c2ccccc2CC1(C)C,5.58 (active)
22,CC1CCc2c(C(=O)Nc3nccs3)csc2C1 (stereo not drawn),-0.208
23,COC(=O)c1ccccc1NC(=S)NC(NC(=O)c1ccccc1[N+](=O)[O-])C(Cl)(Cl)Cl (stereo not drawn),2.67

row,SMILES,z-score
1,Cc1nn(CCC#N)c(NC(=O)c2ccc(Cl)cc2Cl)c1P(=O)(Nc1ccc([N+](=O)[O-])cc1)N1CCOCC1 (stereo not drawn),-0.0204
2,COC(=O)CSc1nc2c(c(=O)[nH]c(=O)n2C)n1CCC(C)C,-0.127
3,O=C(NCc1ccc(Cl)cc1)C(=O)NCC1OCCN1C(=O)c1cccs1 (stereo not drawn),-0.152
4,O=C(CSc1ncnc2sc3c(c12)CCCC3)N1CCC(c2noc3ccc(F)cc23)CC1,0.658
5,COc1ccccc1/C=C/C(=O)NCC(=O)N/N=C/c1cccnc1,0.376
6,CCCC(C(=O)c1ccccc1)n1cncn1 (stereo not drawn),-0.313
7,Nc1ncnc2c1ncn2CCNCCc1ccccc1,-0.981
8,COc1ccc(CN2C(=O)c3ccccc3C(/C=N\OCc3ccc(F)cc3)C2=O)cc1 (stereo not drawn),0.722
9,CCCCN(CCCC)C(=S)NC(=O)c1ccccc1Cl,-0.755
10,Cc1ccc(/C=C/C(=O)c2ccc(C)cc2)cc1,0.025
11,CCN(CC)c1ccc(NC(=O)CN2CCN(S(=O)(=O)c3cc(Cl)ccc3OC)CC2)cc1,-0.269
12,Fc1ccc(NC(=S)N/N=C/c2cccc(Br)c2)c(F)c1,3.61 (active)
13,O=C(COc1cccc(Br)c1)NN=C1c2ccccc2-c2ccccc21,0.184
14,CC(=O)c1c(N2CCN(C)CC2)[nH]c(-c2ccccc2)nc1=S,0.167
15,CCC1(C)Cc2c(sc3c2c(=O)n(C)c2nnc(SCc4ccccc4)n32)CO1 (stereo not drawn),-0.196
16,Cc1ccc(C(=O)NCC2CCCO2)cc1[N+](=O)[O-] (stereo not drawn),0.0557
17,CSc1nc(Sc2ccc(Cl)cc2)c2ccccc2n1,0.0499
18,O=C(OCc1ccc([N+](=O)[O-])cc1)c1ccc(N2CCCC2)c([N+](=O)[O-])c1,0.344
19,CC1=C(C(N)=O)C(c2cccnc2)n2nc(-c3cccc(Cl)c3)nc2N1 (stereo not drawn),0.192
20,CC1(C)CC(=O)C2=C(C1)Nc1ccccc1NC2c1nc2ccccc2[nH]1 (stereo not drawn),-0.113
21,N#CCCn1cc(/C=N/O)c(-c2ccccc2)n1,0.0606
22,Cc1noc(C)c1CSc1ccccc1C(=O)Nc1nccs1,0.618
23,Cc1nc(C)c(C(=O)Nc2cccc(Cl)c2)o1,0.108

row,SMILES,z-score
1,Cn1cccc1C1Nc2ccccc2NC2=C1C(=O)CC(C)(C)C2 (stereo not drawn),-0.491
2,N#Cc1nc(COc2cccc(Cl)c2)oc1N1CCCC1,-0.382
3,COc1ccc(Cl)cc1C(=O)CSc1nnnn1C1CCCC1,7.32 (active)
4,CSc1ccccc1C(=O)Nc1cccc(C(C)O)c1 (stereo not drawn),0.209
5,CCNC(=S)NNC(=O)c1ccc(OC(F)F)cc1,-0.194
6,COC(=O)c1cc(OC)c(OC)cc1NC(=O)c1ccc(C)o1,-0.653
7,COc1ccc(/C=C/C(=O)NC(=S)NN2CCCCC2c2cccnc2)cc1OC (stereo not drawn),0.0576
8,CC(C)C(NC(=O)C1CCCCC1)C(=O)Nc1ccncc1 (stereo not drawn),0.244
9,O=C(Nc1nnc(-c2ccc3c(c2)OCCO3)o1)c1ccc(Cc2ccccc2)cc1,-0.048
10,C/C(=N\NC(=O)COc1ccccc1F)c1cc2ccccc2o1,-0.0133
11,CCOC(=O)c1c(C)c(C(=O)Nc2cc(OC)ccc2OC)c(C)n1CC,-0.853
12,CCOc1ccc(-c2cc(C)n3nc(C(N)=O)cc3n2)cc1,5.02 (active)
13,O=C(NCc1ccc(Cl)cc1)C1C2C=CC3(CN(Cc4cccnc4)C(=O)C13)O2 (stereo not drawn),0.82
14,CN(C)C(=O)COc1ccc2ccc(=O)oc2c1,-0.168
15,O=C(Nc1nnc(-c2ccc(Cl)cc2)o1)Nc1ccccc1Cl,1.85
16,CCCC(=O)N=C1SC2CS(=O)(=O)CC2N1c1ccc(-c2nc3ccc(C)cc3s2)cc1 (stereo not drawn),-0.238
17,CCOc1ccc(C(F)(F)F)cc1NC(=O)COc1ccc(C(F)(F)F)cc1[N+](=O)[O-],-0.107
18,CCn1c(SCc2nc(-c3ccccc3)no2)nnc1-c1cccs1,1.84
19,CCCCn1c(-c2csc3c2CCC(C)C3)n[nH]c1=S (stereo not drawn),7.55 (active)
20,COc1ccc(OCC(=O)Nc2ccccc2O)cc1,-0.431
21,COc1ccc(-c2nnc(SCC(=O)N3CCCC3)o2)cc1OC,0.322
